In PubChem BioAssay AID720697 (Broad Institute, 2013):
Measured potencies and affinities stand elsewhere. Results filed as inconclusive are left out. Values without a mark were called inactive. Activity calls are given as the source filed them.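 The calls were made as follows: active = signal loss with fitted half-maximal concentration at or below twice the top valid tested dose in every test run; inconclusive = runs disagree, flat 30 to 70% signal loss, or poor fit; inactive = all runs flat, opposite direction, or potency beyond limit.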

experiment: HEK293T cytotoxicity, dose response, cytotoxicity control for miR-122 modulator project, cell-based, inhibitor set, cherry-pick, set 2 (AID 720697); conditions: HEK293T viability, CellTiter-Glo luminescence, 48 h; series mostly up to 26 µM;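 also: 0% = median of neutral control wells and -100% = MG132 positive control wells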

Row | Compound | outcome | activity change, negative = cytotoxicity
1 | CN1C(=O)c2cc(NC(=O)c3ccc4c(c3)OCO4)ccc2OC[C@H]2O[C@H](CC(=O)O)CC[C@@H]21 | inactive | –
2 | CN1[C@@H](CO)[C@@H]2c3ccccc3N(C(=O)Nc3cc(F)ccc3F)C[C@@H]21 | inactive | –
3 | O=C(NC[C@H]1[C@H](c2ccccc2)[C@H](CO)N1CC1CCCC1)c1ccncc1 | inactive | –
4 | CCCC(=O)Nc1ccc2c(c1)C(=O)N(C)[C@@H]1CC[C@H](CC(=O)NCc3cccc(F)c3)O[C@H]1CO2 | inactive | –
5 | COCC(=O)N(C)C[C@H]1Oc2cc(-c3ccccc3F)ccc2S(=O)(=O)N([C@H](C)CO)C[C@H]1C | inactive | –
6 | C[C@@H]1CN([C@@H](C)CO)C(=O)c2cccc(NC(=O)Nc3ccc4c(c3)OCO4)c2O[C@@H]1CN(C)Cc1ccc(Oc2ccccc2)cc1 | inactive | –
7 | Cc1cc(C)nc(NS(=O)(=O)c2ccc(NC(=S)NC(=O)C3CCCC3)cc2)n1 | inactive | –
8 | C=CCc1c(OC)ccc2ccc(=O)oc12 | – | -1.92% [at 6 µM]
9 | Cc1nnc(NC(=O)CSc2nc(C(C)C)nc3sc(C)c(C)c23)s1 | inactive | –
10 | CN1C(=O)c2cc(NC(=O)c3ccccc3F)ccc2OC[C@H]2O[C@H](CC(=O)NCc3ccc4c(c3)OCO4)CC[C@@H]21 | inactive | –
11 | Cc1ccc(-c2cnc3c(c2)C(=O)N([C@H](C)CO)C[C@@H](C)[C@H](CN(C)CC2CCCCC2)O3)cc1 | inactive | –
12 | C[C@@H]1CN([C@H](C)CO)S(=O)(=O)c2ccc(/C=C/c3ccccc3)cc2O[C@@H]1CN(C)C(=O)c1cccnc1 | inactive | –
13 | CNC(=O)C[C@@H]1CC[C@@H]2[C@H](COc3ccc(NC(=O)c4cccc(OC)c4)cc3C(=O)N2C)O1 | inactive | –
14 | COc1ccc(N2CCc3c(C)nc4c(OC)cc(OC)cc4c32)c(OC)c1 | inactive | –
15 | Cc1ccccc1NC(=O)Nc1ccc2c(c1)C(=O)N(C)[C@@H]1CC[C@H](CC(=O)NCC3CC3)O[C@@H]1CO2 | inactive | –
16 | CCC(=O)Nc1ccc2c(c1)C(=O)N(C)[C@@H]1CC[C@H](CC(=O)NCCN3CCCCC3)O[C@H]1CO2 | inactive | –
17 | CNC(=O)C[C@H]1CC[C@@H]2[C@H](COc3ccc(NC(=O)Nc4ccccc4OC)cc3C(=O)N2C)O1 | inactive | –
18 | CCCCN(CCCC)C(=O)CN(C)S(=O)(=O)c1ccc2c(c1)n(C)c(=O)c(=O)n2C | inactive | –
19 | CO[C@@H]1CN(C)C(=O)c2cc(NC(=O)Nc3ccc(Cl)c(Cl)c3)ccc2OC[C@H](C)NC[C@H]1C | inactive | –
20 | CCOc1ccc(NC(=S)N(CCCN2CCCC2)Cc2cccn2Cc2ccc(Cl)cc2)cc1 | inactive | –

Row | Compound | outcome | activity change, negative = cytotoxicity
21 | C/C=C/c1ccc([C@H]2[C@@H](CO)N(C(=O)COC)[C@H]2CNC(=O)CC)cc1 | inactive | –
22 | CN1C(=O)c2cc(NC(=O)c3ccc(C(F)(F)F)cc3)ccc2OC[C@@H]2O[C@@H](CC(=O)NCc3ccc4c(c3)OCO4)CC[C@@H]21 | inactive | –
23 | O=C(Nc1ccccc1F)N1[C@H](CO)[C@@H]2c3ccccc3NC[C@@H]21 | inactive | –
24 | CCNC(=O)Nc1ccc2c(c1)C(=O)N(C)[C@H]1CC[C@@H](CC(=O)NCCOC)O[C@@H]1CO2 | inactive | –
25 | C/C=C/c1ccc([C@H]2[C@@H](CO)N[C@@H]2CN(CC(C)C)C(=O)c2ccccn2)cc1 | inactive | –
26 | CC(C)CC#Cc1ccc([C@H]2[C@@H](CO)N3CCCCN(S(=O)(=O)Cc4ccccc4)C[C@H]23)cc1 | inactive | –
27 | COc1cccc(-c2nc(NCCN3CCOCC3)c3ccccc3n2)c1O | inactive | –
28 | C/C=C/c1ccc([C@@H]2[C@@H](CO)N(C(C)=O)[C@@H]2CN(C)C(=O)c2ccccn2)cc1 | inactive | –
29 | COCC(=O)Nc1ccc2c(c1)C(=O)N(C)[C@@H]1CC[C@@H](CC(=O)NC3CCCC3)O[C@@H]1CO2 | inactive | –
30 | CN1C(=O)c2cc(NC(=O)Cc3ccccc3)ccc2OC[C@H]2O[C@@H](CC(=O)NC3CCC3)CC[C@H]21 | inactive | –
31 | CC(C)(C)c1ccc(S(=O)(=O)NCCc2ccncc2)cc1 | inactive | –
32 | COc1cccc(CNC(=O)C[C@@H]2CC[C@@H]3[C@@H](COc4ccc(NC(C)=O)cc4C(=O)N3C)O2)c1 | inactive | –
33 | C[C@@H]1CN([C@H](C)CO)S(=O)(=O)c2ccc(C3=CCCC3)cc2O[C@@H]1CN(C)C(=O)C1CCOCC1 | inactive | –
34 | COc1cccc(C(=O)Nc2ccc3c(c2)C(=O)N(C)[C@H]2CC[C@H](CC(=O)NCc4ccc(F)cc4)O[C@H]2CO3)c1 | inactive | –
35 | Cc1ccccc1NCN1C(=O)C2C3C=CC(C3)C2C1=O (centres undefined) | inactive | –
36 | Cc1ccc(S(=O)(=O)NCCCNS(C)(=O)=O)cc1 | inactive | –
37 | C/C=C/c1ccc([C@@H]2[C@@H](CO)N(C(C)=O)[C@@H]2CN(CC)C(=O)CN(C)C)cc1 | inactive | –
38 | COCC(=O)N(C[C@H]1[C@H](c2ccccc2)[C@H](CO)N1C(=O)NC(C)C)C(C)C | inactive | –
39 | COCC(=O)Nc1ccc2c(c1)C(=O)N(C)[C@@H]1CC[C@@H](CC(=O)NC3CCCC3)O[C@H]1CO2 | inactive | –
